Z-score and composite z-score data for 9 compounds are collected here from PubChem BioAssay.

The source made the active and inactive calls. Unless noted, no rule for the calls is given here.

Assay [1] can be described thus: compound effects on lung adenocarcinoma cell viability – A549, calcein-AM fluorescence, 48 h, basal, profiling panel (AID 1162). Also: test concentration not given here. The conditions noted are these: higher = more signal.
The nature of assay [2]: compound effects on differentiated 3T3-L1 adipocyte viability – cell-based, 3T3-L1 adipocytes, calcein-AM fluorescence, 48 h, basal, profiling panel (AID 1163). Also: test concentration not given here. The conditions noted are these: 3T3-L1 adipocytes viability, higher = more signal.
Assay [3] in a line: compound effects on hepatocellular carcinoma cell viability – HepG2, calcein-AM fluorescence, 48 h, basal, profiling panel (AID 1164). Also: test concentration not given here. The conditions noted are these: higher = more signal.
Assay [4] is described as follows: compound effects on multiple myeloma cell viability – MM1S, calcein-AM fluorescence, 48 h, basal, profiling panel (AID 1165).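 Also: viability of MM1S multiple myeloma cells under basal unstimulated conditions; test concentration not given here.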 To be noted: higher = more signal.
Assay [5] is described as follows: calcein-AM signal in unstimulated myeloma cells – cell-based, calcein-AM fluorescence, 48 h, PK04 Diversity Set, profiling panel (AID 1166).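 Also: cells grown under basal conditions without added stimulus; test concentration not given here.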 To be noted: RPMI8226 myeloma viability, higher = more signal.
A short description of assay [6]: JC-1 mitochondrial signal, unstimulated HepG2 cells – cell-based, JC-1 fluorescence, 24 h, 100 nL compound, profiling panel (AID 1167). Also: test concentration not given here. The conditions noted are these: HepG2 mitochondrial potential, higher = more signal.
Assay [7] is described as follows: JC-1 mitochondrial signal, unstimulated adipocytes – cell-based, JC-1 fluorescence, 3T3-L1 adipocytes, 24 h, 100 nL compound, profiling panel (AID 1168). Also: test concentration not given here. The conditions noted are these: JC-1 mitochondrial fluorescence, higher = more signal, called active from +8 up or from −8 down.
A short description of assay [8]: JC-1 mitochondrial signal, unstimulated myeloma cells – cell-based, JC-1 fluorescence, RPMI8226, 24 h, 100 nL compound, profiling panel (AID 1169). Also: test concentration not given here. The conditions noted are these: JC-1 mitochondrial potential fluorescence, higher = more signal.
A short description of assay [9]: JC-1 mitochondrial signal, unstimulated MM1S myeloma – cell-based, JC-1 fluorescence, 24 h, 100 nL compound, profiling panel (AID 1170). Also: test concentration not given here. The conditions noted are these: MM1S mitochondrial potential, higher = more signal.
Assay [10] can be described thus: resazurin metabolic signal in A549 cells – cell-based, resazurin fluorescence, 24 h, PK04 Diversity Set, profiling panel (AID 1171). Also: test concentration not given here. To be noted: A549 viability, higher = more signal, called active from +8 up or from −8 down. For orientation: Resazurin is reduced to fluorescent resorufin, in cell work by metabolically active cells.
Assay [11] is described as follows: resazurin metabolic signal in HepG2 cells – cell-based, resazurin fluorescence, 24 h, PK04 Diversity Set, profiling panel (AID 1172). Also: test concentration not given here. The conditions noted are these: HepG2 viability, higher = more signal.
Assay [12] in a line: budding yeast growth changes without added modifier – OD600, strain BY4716, 24 h, basal condition, primary screen (AID 1173). The conditions noted are these: S. cerevisiae BY4716 growth, OD600, 24 h; higher = more signal, called active from +8 up or from −8 down.
Assay [13] is described as follows: viability profiling in MM1S myeloma cells – cell-based, resazurin fluorescence, basal, 24 h, PK04 Diversity Set, profiling panel (AID 1174). Also: test concentration not given here. The conditions noted are these: higher = more signal, called active from +8 up or from −8 down.
The target in assay [14] is Dihydroorotate dehydrogenase (quinone), mitochondrial (Plasmodium falciparum (isolate 3D7)) (UniProt Q08210). The experiment in a line: inhibition of P. falciparum DHODH – biochemical, C-terminal His tag, absorbance 600 nm, primary screen (AID 1175).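 Also: recombinant parasite enzyme with a five histidine tag at its C terminus; test concentration not given here.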 The conditions noted are these: PfDHODH enzyme, DCIP absorbance 600 nm; higher = more signal, called active from +8 up or from −8 down.

Assay [15] can be described thus: inhibition of PAO1 biofilm formation – strain PAO1, LB-PBS medium, absorbance 600 nm, primary screen (AID 1176). Also: test concentration not given here. The conditions noted are these: P. aeruginosa PAO1 growth/biofilm, A600, 12 h; higher = more signal.
Assay [16] in a line: growth modulation of vineyard yeast isolate – strain RM11-1a, OD600, basal, 24 h, primary screen (AID 1177).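 Also: cultures grown under basal conditions with no added stressor; test concentration not given here.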 The conditions noted are these: S. cerevisiae RM11-1a growth, OD600, 24 h; higher = more signal, called active from +8 up or from −8 down.
The nature of assay [17]: growth of efflux-deficient E. coli DRC39 – strain DRC39, OD650, 24 h, E. coli filamentation inducers, primary screen (AID 1178).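 Also: growth measured as culture turbidity by optical density at 650 nm; test concentration not given here.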 The conditions noted are these: E. coli DRC39 acrAB, higher = more signal, called active from +8 up or from −8 down.
Assay [18] in a line: growth of efflux-deficient E. coli DRC39 – strain DRC39, OD650, 48 h, E. coli filamentation inducers, primary screen (AID 1179).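 Also: screen aims at cell division blockers that make cells filament.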 To be noted: E. coli DRC39 delta-acrAB growth, higher = more signal, called active from +8 up or from −8 down.
Assay [19] can be described thus: viability profiling in RPMI8226 myeloma cells – cell-based, resazurin fluorescence, basal, 24 h, PK04 Diversity Set, profiling panel (AID 1180).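 Also: RPMI8826 multiple myeloma cell line at 5000 cells per well; test concentration not given here.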 The conditions noted are these: higher = more signal.
For assay [20], the target named is E3 ubiquitin-protein ligase XIAP (Homo sapiens) (UniProt P98170). Briefly: small molecules binding XIAP protein – biophysical, small-molecule microarray, fluorescence 635 nm, primary screen (AID 1181).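 Also: score merges 667 nm emission and signal to noise over triplicate slides.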 To be noted: higher = more signal.
Sequence of E3 ubiquitin-protein ligase XIAP (Homo sapiens) (P98170 whole entry, looked up): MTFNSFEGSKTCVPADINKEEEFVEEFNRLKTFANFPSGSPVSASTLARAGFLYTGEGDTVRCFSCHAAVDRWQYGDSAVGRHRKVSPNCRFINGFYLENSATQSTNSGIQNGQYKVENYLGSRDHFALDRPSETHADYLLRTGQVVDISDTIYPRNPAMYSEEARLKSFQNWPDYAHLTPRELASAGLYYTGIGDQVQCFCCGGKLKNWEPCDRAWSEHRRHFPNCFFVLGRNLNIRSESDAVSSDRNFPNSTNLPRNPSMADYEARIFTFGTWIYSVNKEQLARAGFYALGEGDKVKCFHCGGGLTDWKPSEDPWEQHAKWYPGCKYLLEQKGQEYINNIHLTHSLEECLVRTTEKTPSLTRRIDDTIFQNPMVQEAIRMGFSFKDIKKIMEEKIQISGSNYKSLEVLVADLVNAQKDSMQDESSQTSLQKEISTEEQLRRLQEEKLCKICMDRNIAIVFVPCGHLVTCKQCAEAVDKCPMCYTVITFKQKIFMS

Sequence of Dihydroorotate dehydrogenase (quinone), mitochondrial (Plasmodium falciparum (isolate 3D7)) (Q08210 whole entry, looked up): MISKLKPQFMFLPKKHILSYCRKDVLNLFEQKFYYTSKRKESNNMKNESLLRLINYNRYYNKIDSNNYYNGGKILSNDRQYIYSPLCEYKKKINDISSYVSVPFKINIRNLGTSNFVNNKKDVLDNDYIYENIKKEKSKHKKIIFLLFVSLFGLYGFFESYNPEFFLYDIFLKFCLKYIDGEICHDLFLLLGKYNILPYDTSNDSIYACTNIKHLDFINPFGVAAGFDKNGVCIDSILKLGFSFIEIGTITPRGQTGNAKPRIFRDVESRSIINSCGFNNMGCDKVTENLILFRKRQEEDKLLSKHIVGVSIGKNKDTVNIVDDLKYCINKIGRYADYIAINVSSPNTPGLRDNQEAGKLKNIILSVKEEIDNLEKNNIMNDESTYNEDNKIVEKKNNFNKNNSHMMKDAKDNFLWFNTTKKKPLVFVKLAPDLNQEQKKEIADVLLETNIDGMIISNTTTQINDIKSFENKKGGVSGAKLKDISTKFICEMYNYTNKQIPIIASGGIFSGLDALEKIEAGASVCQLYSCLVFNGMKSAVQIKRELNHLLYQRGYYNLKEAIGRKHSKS

`O=C1OCC=C[C@H]2OC34C=CCN(Cn5nnc6ccccc65)C(=O)[C@H]3N(CCCO)C(=O)[C@@H]4[C@@H]12` (stereo not given in full): the z-score is -0.267 in assay [1]; 0.832 in assay [2]; -0.64 in assay [3]; 0.266 in assay [4]; 0.0897 in assay [5]; -0.541 in [6]. In addition, the z-score in assay [7] was 0.904 (inactive); in assay [8], -0.252; in [9], -1.33; in [10], -0.813 (inactive); in assay [11] it was -0.281; in assay [12] it was -0.68 (inactive). In addition, the z-score in assay [13] is -0.319 (inactive); in assay [15], -0.0684 (inactive); in assay [16] it was -0.0325 (inactive); in [17], -1.4 (inactive); in assay [18], -1.1 (inactive); in assay [19], -0.509. Also, the composite z-score is -2.85 (inactive) in assay [14] and -0.105 in assay [20].
Turning to `COc1ccc(C#Cc2ccc3c(c2)[C@]2(C(=O)N3)[C@H](c3ccc(O)cc3)N3[C@H](c4ccccc4)[C@H](c4ccccc4)OC(=O)[C@H]3[C@@H]2C(=O)O)cc1`, the z-score was -0.884 in assay [1]; 0.943 in [2]; 0.127 in assay [3]; -2.24 in assay [4]; -2.2 in assay [5]; -3.68 in assay [6]. Moreover, the z-score was -0.742 (inactive) in assay [7]; -0.28 in assay [8]; -0.361 in [9]; 0.344 (inactive) in [10]; 0.275 in [11]; -1.16 (inactive) in assay [12]. Moreover, the z-score in assay [13] is 0.504 (inactive); in assay [15], 1.15 (inactive); in assay [16] it was 0.0708 (inactive); in assay [17], 0.355 (inactive); in assay [18] it was -0.341 (inactive); in assay [19], 0.801. Moreover, the composite z-score in assay [14] was -2.78 (inactive); in [20], 0.126.
Take `O=C(N1CCCCC1)[C@@]1(CCS(=O)(=O)c2ccccc2)COC(c2ccc(OCCCO)cc2)=N1`: the z-score was 0.606 in [1]; -0.609 in assay [2]; 0.299 in [3]; -1.03 in assay [4]; 0.0963 in [5]; 0.147 in assay [6]. The z-score was -0.328 (inactive) in assay [7]; -1.13 in assay [8]; -1.16 in assay [9]; 0.327 (inactive) in assay [10]; -0.27 in assay [11]; -0.22 (inactive) in assay [12]. Further, the z-score is -1.52 (inactive) in assay [13]; 0.258 (inactive) in [15]; -0.008 (inactive) in assay [16]; 0.196 (inactive) in assay [17]; 0.21 (inactive) in assay [18]; -0.675 in assay [19]. Also, the composite z-score in [14] is -0.0606 (inactive); in assay [20] it was 0.0942.
As for `CC(C)(C)N1CC=CC23O[C@@H]4C=CCOC(=O)[C@@H]4[C@H]2C(=O)N(CCCCCCO)[C@@H]3C1=O` (stereo not given in full), the z-score was -0.127 in assay [1]; -0.739 in assay [2]; -0.165 in [3]; 1.53 in [4]; 0.0749 in assay [5]; -0.403 in assay [6]. Moreover, the z-score in [7] was 0.567 (inactive); in assay [8], 0.799; in assay [9], -0.112; in assay [10], -0.0435 (inactive); in assay [11] it was -0.303; in [12], -0.093 (inactive). In addition, the z-score was 0.448 (inactive) in [13]; -0.608 (inactive) in assay [15]; -0.957 (inactive) in assay [16]; 0.226 (inactive) in assay [17]; 0.254 (inactive) in assay [18]; 0.29 in assay [19]. The composite z-score is -0.817 (inactive) in assay [14] and 0.0385 in [20].
Take `NC(N)=NCCCn1cc(CNC(=O)[C@@H](N)Cc2ccccc2)nn1`: the z-score in assay [1] was -0.531; in assay [2], -0.637; in assay [3] it was -0.948; in assay [4], -0.0334; in [5], -1.23; in [6], -0.868. Besides, the z-score in assay [7] is -0.283 (inactive); in assay [8] it was 0.714; in assay [9], 0.225; in assay [10], -0.414 (inactive); in assay [11], -0.686; in [12], -0.85 (inactive). For the same compound, the z-score is -0.433 (inactive) in assay [13]; -0.264 (inactive) in assay [15]; -0.297 (inactive) in [16]; 0.19 (inactive) in assay [17]; -0.0439 (inactive) in assay [18]; -0.68 in assay [19]. Besides, the composite z-score was -2.75 (inactive) in assay [14] and 0.012 in assay [20].
`CCCCCCc1nc(C2CC2)cc2c1[Si](C(C)C)(C(C)C)OC2`: the z-score in [1] is -0.315; in assay [2] it was 0.865; in assay [3], -0.131; in assay [4] it was -2.26; in [5], -1.92; in assay [6], -1.01. In addition, the z-score is -0.0319 (inactive) in assay [7]; -0.651 in [8]; -0.00829 in [9]; -0.366 (inactive) in [10]; -0.621 in [11]; 0.436 (inactive) in [12]. Moreover, the z-score in assay [13] is 0.0766 (inactive); in [15], -0.227 (inactive); in [16], -0.431 (inactive); in assay [17], -0.423 (inactive); in assay [18], -0.606 (inactive); in [19], -0.584. Also, the results for the composite z-score in assay [14] and in assay [20] were -2.54 (inactive) and -0.206, respectively.
In the case of `CCCCO[C@H]1C[C@H]2C(I)=C[C@@H]1C(=O)[C@]21CO1`, the z-score was -0.788 in assay [1]; -0.894 in [2]; -0.534 in assay [3]; -1.98 in assay [4]; -1.16 in assay [5]; -1.39 in assay [6]. Moreover, the z-score in [7] is -0.0178 (inactive); in assay [8] it was 0.432; in assay [9] it was -0.569; in assay [10], 0.0651 (inactive); in assay [11], -0.0876; in assay [12], -8.45 (active). Besides, the z-score was -0.67 (inactive) in [13]; 0.0481 (inactive) in assay [15]; -1.31 (inactive) in assay [16]; -0.814 (inactive) in assay [17]; -1.05 (inactive) in assay [18]; -0.0824 in [19]. The composite z-score in assay [14] is -0.0864 (inactive); in assay [20], -0.255.
Regarding `COc1ccc(CN(C2=CC[C@@]3(C(N)=O)C(=O)C(Cl)=C(Cl)C(=O)[C@@]3(C#N)C2)S(=O)(=O)c2ccc(Br)cc2)cc1`, the z-score in assay [1] was 0.236; in assay [2], 0.167; in assay [3], 0.0144; in assay [4] it was -3.34; in assay [5] it was -1.66; in assay [6] it was -2.16. Further, the z-score in assay [7] was -0.689 (inactive); in [8] it was -0.885; in assay [9] it was -2.06; in assay [10], -1.12 (inactive); in assay [11] it was -0.275; in assay [12], -1.2 (inactive). In addition, the z-score was -2.88 (inactive) in assay [13]; 0.481 (inactive) in assay [15]; -0.96 (inactive) in assay [16]; 0.506 (inactive) in assay [17]; 0.575 (inactive) in assay [18]; -1.18 in assay [19]. The composite z-score was -4.12 (inactive) in [14] and 0.0937 in assay [20].
As to `COc1ccccc1CN1C(=O)c2ccccc2[C@](Cc2ccccc2I)(C(=O)NCC(F)(F)F)[C@@H]1c1ccc(CO)cc1`, the z-score in assay [1] is -0.698; in assay [2], 0.95; in assay [3] it was -0.568; in assay [4], -2.39; in assay [5] it was -4.25; in assay [6] it was 0.349. For the same compound, the z-score in [7] was -1.39 (inactive); in assay [8], -0.68; in assay [9], -0.176; in [10], 0.12 (inactive); in assay [11], -0.569; in assay [12], -1.28 (inactive). The z-score in assay [13] was -0.142 (inactive); in [15], 0.457 (inactive); in assay [16] it was 0.648 (inactive); in [17], -0.496 (inactive); in [18], -0.613 (inactive); in [19], 0.17. Besides, the composite z-score was -0.673 (inactive) in [14] and 0.0264 in assay [20].
